Test results as given in PubChem BioAssay (Tox21).
Inconclusive results are not listed. Some compounds were tested as several samples or in several runs, with calls that do not always agree. The source made the active and inactive calls. Unless noted, calls follow the shape of the dose curve; as a rule, active = well fitted cell-killing curve with a large enough effect in the repeat runs; inconclusive = weak or mixed curves, or effect the other way; inactive = no such curve, though single readings can be large or run the other way.

Target: Thyrotropin receptor (Homo sapiens) (UniProt P16473)
Sequence (P16473 whole entry, looked up): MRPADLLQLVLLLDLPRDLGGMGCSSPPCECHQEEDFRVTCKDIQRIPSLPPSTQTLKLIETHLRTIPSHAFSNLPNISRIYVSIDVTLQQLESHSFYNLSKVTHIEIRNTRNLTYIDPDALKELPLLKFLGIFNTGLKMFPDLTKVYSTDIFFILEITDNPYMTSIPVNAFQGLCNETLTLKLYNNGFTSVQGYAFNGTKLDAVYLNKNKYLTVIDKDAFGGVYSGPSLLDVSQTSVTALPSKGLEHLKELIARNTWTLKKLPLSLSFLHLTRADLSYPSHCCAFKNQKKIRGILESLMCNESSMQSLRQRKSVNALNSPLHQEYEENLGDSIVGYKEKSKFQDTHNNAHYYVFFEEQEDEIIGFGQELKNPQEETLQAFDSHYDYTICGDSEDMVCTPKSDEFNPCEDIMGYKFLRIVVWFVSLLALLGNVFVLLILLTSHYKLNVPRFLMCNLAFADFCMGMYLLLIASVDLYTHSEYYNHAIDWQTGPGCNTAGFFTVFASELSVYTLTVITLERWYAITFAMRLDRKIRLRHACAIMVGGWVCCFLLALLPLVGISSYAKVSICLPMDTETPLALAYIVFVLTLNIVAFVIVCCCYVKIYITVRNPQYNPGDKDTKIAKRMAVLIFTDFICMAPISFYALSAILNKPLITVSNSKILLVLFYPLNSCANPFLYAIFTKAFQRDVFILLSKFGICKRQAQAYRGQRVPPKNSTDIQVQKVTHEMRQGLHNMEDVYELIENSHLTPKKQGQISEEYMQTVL
Assay: qHTS assay to identify small molecule antagonists of the thyroid stimulating hormone receptor (TSHR) signaling pathway (AID 1259385; calls by dose curve; also: nearly all actives have a fitted effect of over 20% in size)
Details: TSHR-HEK293 cAMP HTRF, TSH-stimulated antagonist mode; series mostly up to 92.4 µM; activity change, negative = inhibition: at the top concentration
Method in brief: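 TSHR-HEK293 cells (800/well) plated 18 h, then compounds with Ro20-1724 and TSH at 1.5 ng/mL final, 30 min at room temperature. cAMP quantified by HTRF (cAMP-d2/anti-cAMP-cryptate, 1 h); 15 concentrations in triplicate.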
% is scaled to controls: 0 for no effect and ±100 for the full control effect; potency is read from the fitted curve at half-maximal effect.

| Compound | activity change, negative = inhibition | Potency |
| --- | --- | --- |
| CCCCNc1c(C(=O)OCC)c(C)nc2c1cnn2CC | -6.13% [at 42.5 µM] (inactive) | – |
| O=S(=O)(O)CCCN1CCOCC1 | 3.39% (inactive) | – |
| CCCCCCCCCCCCCc1ccccc1 | 0.532% [at 42.5 µM] (inactive) | – |
| CC1=CCC(=O)O1 | 4.77% (inactive) | – |
| CCC(=O)CC(C)CC (stereo unspecified) | 1.62% [at 0.349 µM] (inactive) | – |
| O=S(O)O | 0.0817% [at 19 µM] (inactive) | – |
| O=C=NCc1cccc(CN=C=O)c1 | 2.52% [at 19 µM] (inactive) | – |
| CCN(CC)CCSC(=O)C(c1ccccc1)c1ccccc1 | 3.02% [at 42.5 µM] (inactive) | – |
| CC(=O)c1ccccc1N | 2.1% (inactive) | – |
| c1ccc(Nc2cccc3ccccc23)cc1 | – | inactive |
| Cc1cc(C)c(C=O)c(C)c1 | -0.893% (inactive) | – |
| CNC(=S)NN | -0.255% (inactive) | – |
| CCCCCCCC(C)=O | -1.1% (inactive) | – |
| C/C=C/C(=O)Oc1c(CCCCCC(C)C)cc([N+](=O)[O-])cc1[N+](=O)[O-] | -9.4% (inactive) | – |
| C/C=C/C(=O)C1=C(C)CCCC1(C)C | 3.98% (inactive) | – |
| CC(C)=C1CC[C@@H](C)CC1=O | -0.0164% (inactive) | – |
| CN(Cc1cc(Br)cc(Br)c1N)C1CCCCC1 | – | 29.8 µM (active) |
| C(=C/c1ccccc1)/c1ccccc1 | -14.7% (inactive) | – |
| CC=O | -9.37% (inactive) | – |
| CCCCCCCCCCCCCC[n+]1ccccc1 | 6.48% (inactive) | – |
| CCCCCCCC/C=C\CCCCCCCC(=O)OCCOC(=O)CCCCCCC/C=C\CCCCCCCC | 4.04% (inactive) | – |
| COc1ccc(C#N)cc1 | -5.1% (inactive) | – |
| CCc1cccc(C)c1 | 0.0063% (inactive) | – |
| CC(C)=CC1CC(C)CCO1 (stereo unspecified) | 1.8% (inactive) | – |
| CCCCCCCCCCCCCOP(=O)(O)O | 4.42% (inactive) | – |
| O=C1OC(=O)c2ccc3c4c(ccc1c24)C(=O)OC3=O | -0.901% (inactive) | – |

Test system: not listed separately
Assay: qHTS assay to identify small molecule agonists of the estrogen receptor alpha (ER-alpha) signaling pathway in the presence of an antagonist - cell viability counter screen (AID 1259386);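 also: cells exposed to compounds for 22 h at 37 °C before the viability read; nearly all actives have a fitted effect of over 30% in size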
Details: VM7Luc4E2 viability, CellTiter-Fluor fluorescence, 22 h; series mostly up to 92.4 µM; activity change, negative = cytotoxicity: at the top concentration
Method in brief: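 In this counter screen, compound effects on VM7Luc4E2 viability were tested in the presence of the antagonist ICI-182,780 at 10.0nM final. Compounds were dosed at 15 concentrations, exposure lasted 22hr, and the CellTiter-Fluor signal was read.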

| Compound | activity change, negative = cytotoxicity | Potency |
| --- | --- | --- |
| COc1cccc(O)c1 | 0.761% (inactive) | – |
| CCCCNc1c(C(=O)OCC)c(C)nc2c1cnn2CC | -4.01% [at 42.5 µM] (inactive) | – |
| O=S(=O)(O)CCCN1CCOCC1 | -0.401% (inactive) | – |
| CCCCCCCCCCCCCc1ccccc1 | 1.49% [at 42.5 µM] (inactive) | – |
| CC1=CCC(=O)O1 | 0.124% (inactive) | – |
| CCC(=O)CC(C)CC (stereo unspecified) | 1.18% [at 0.349 µM] (inactive) | – |
| Cc1ccc2ccc3cccc4ccc1c2c34 | 0.723% (inactive) | – |
| O=S(O)O | 0.0003% [at 19 µM] (inactive) | – |
| O=C=NCc1cccc(CN=C=O)c1 | 1.12% [at 19 µM] (inactive) | – |
| CCN(CC)CCSC(=O)C(c1ccccc1)c1ccccc1 | -1.62% [at 42.5 µM] (inactive) | – |
| CC(=O)c1ccccc1N | 2.6% (inactive) | – |
| C=CC(=C)CC/C=C(\C)CCC=C(C)C | -2.45% [at 19 µM] (inactive) | – |
| c1ccc(Nc2cccc3ccccc23)cc1 | – | inactive |
| OCCC(O)CO (stereo unspecified) | 0.297% (inactive) | – |
| Cc1cc(C)c(C=O)c(C)c1 | -1.77% (inactive) | – |
| CNC(=S)NN | -3.89% (inactive) | – |
| CCCCCCCC(C)=O | 1.13% (inactive) | – |
| C/C=C/C(=O)Oc1c(CCCCCC(C)C)cc([N+](=O)[O-])cc1[N+](=O)[O-] | – | 9.69 µM (active) |

| Compound | activity change, negative = cytotoxicity | Potency |
| --- | --- | --- |
| CCc1cccc(CC)c1N(COC)C(=O)CS(=O)(=O)O | -2.05% (inactive) | – |
| C/C=C/C(=O)C1=C(C)CCCC1(C)C | -13.8% (inactive) | – |
| CCN(CC)c1cccc(C)c1 | 1.48% (inactive) | – |
| CC(C)=C1CC[C@@H](C)CC1=O | 0.737% (inactive) | – |
| CN(Cc1cc(Br)cc(Br)c1N)C1CCCCC1 | 0.385% [at 42.5 µM] (inactive) | – |
| C(=C/c1ccccc1)/c1ccccc1 | -1.13% (inactive) | – |
| CCCCCCCC/C=C\CCCCCCCC(=O)N(C)CC(=O)O | -6.19% (inactive) | – |
| CC=O | – | 10.1 µM (active) |
| CCCCCCCCCCCCCC[n+]1ccccc1 | – | 54.5 µM (active) |
| Cc1cc(=O)[nH]c(=O)[nH]1 | -13.4% (inactive) | – |
| CCCCCCCC/C=C\CCCCCCCC(=O)OCCOC(=O)CCCCCCC/C=C\CCCCCCCC | -7.77% (inactive) | – |
| CSc1ccc2c(c1)N(CCC1CCCCN1C)c1ccccc1S2 (stereo unspecified) | – | 68.3 µM (active) and inactive |
| Cn1cnc2ncnc(N)c21 | 4.55% [at 42.5 µM] (inactive) | – |
| COc1ccc(C#N)cc1 | -16.8% (inactive) | – |
| CCc1cccc(C)c1 | 0.818% (inactive) | – |
| CC(C)=CC1CC(C)CCO1 (stereo unspecified) | -2.36% (inactive) | – |
| O=C1OC(=O)c2ccc3c4c(ccc1c24)C(=O)OC3=O | -1.42% (inactive) | – |
